Screening results from PubChem.
JMJD2A Tudor – JMJD2A Tudor domain (human) inhibition | O75164 | AlphaScreen JMJD2A-Tudor / H3K4me3 peptide binding | Potency, µM (doses to about 114 µM), without a hit: top-dose activity change, negative = inhibition, hits mostly inhibitors | hit rate 4.4% among 390,000; further: potency means the concentration at half of the fitted maximal effect; on the % scale 0 is the no-effect control and ±100 the full control effect; nearly all actives have a fitted effect of over 50% in size
HP1b chromo inh – inhibitors of HP1-beta chromodomain binding to methylated histone tails; P83916; AlphaScreen HP1-beta / biotin-H3K9me3 peptide binding; Potency, µM (top dose mostly 114 µM), inactives show top-dose activity change, negative = inhibition, most hits filed as inhibitors; hit rate 0.56% among 390,000; AID 540317; further: potency means the concentration at half of the fitted maximal effect; nearly all actives have a fitted effect of over 70% in size
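AlphaScreen: HP1-beta (50 nM) preformed 30 min with biotin-H3(1-18)K9me3 peptide (50 nM) in PBS pH 7.4, 0.01% Tween-20. Compound added for 30 min at RT, then streptavidin donor/nickel chelate acceptor beads (10 ug/mL) for 30 min.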
L3MBTL1 block – L3MBTL1 (human) inhibition | Q9Y468 | AlphaScreen L3MBTL1–H3K9me1 peptide binding | Potency, µM (titrated, usually from 57.1 µM), inactives show at the highest dose activity, negative = inhibition, most hits filed as inhibitors | hit rate 0.66% among 230,000 | AID 485360; further: potency means the concentration at half of the fitted maximal effect; on the % scale 0 is the no-effect control and ±100 the full control effect; nearly all actives have a fitted effect of over 60% in size
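AlphaScreen assay: L3MBTL1 (50 nM final) was preincubated 30 min at room temperature with biotinylated H3(1-15)K9me1 peptide (75 nM final), then 30 min with library compounds; streptavidin donor and nickel chelate acceptor beads (10 ug/mL final) added, 30 min dark.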
PI5P4Ka inh – PI5P4K alpha (human) kinase inhibition. P48426. PI5P4Kalpha enzyme, ADP-Glo luminescence, 60 min; active compounds read low. max response, %. hit rate 1.2% among 330,000; active means max response of -50% or lower; inconclusive means between -30% and -50%; inactive means -30% or higher; further: value at the top dose of about 77 µM; on the % scale 0 is the no-effect control and ±100 the full control effect
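Single end-point luminescence (ADP-Glo) quantified ADP from PI5P4Kalpha turnover; ATP 5 microM final, 1 h at RT, 0.1% CHAPS and 0.28 mM EGTA in HEPES pH 7.4.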
BAZ2B block – blocks human BAZ2B. hit rate 4.4% among 360,000. AlphaScreen BAZ2B-H3K14Ac peptide displacement. AID 504333. Q9UIF8. Potency, µM (top dose mostly 114 µM), for inactives: at the top dose activity change, negative = inhibition, most hits filed as inhibitors; further: potency means the concentration at half of the fitted maximal effect; on the % scale 0 is the no-effect control and ±100 the full control effect; nearly all actives have a fitted effect of over 60% in size
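BAZ2B (50 nM) with biotin-H3(5-23)K14Ac peptide (50 nM) in PBS pH 7.4, 0.01% Tween-20, preformed 30 min, then compound 30 min at room temperature; top concentration 110uM. AlphaScreen streptavidin donor/nickel chelate acceptor beads (10 ug/mL final), 20 min dark, signal read.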
G9a inh – G9a (human) methyltransferase inhibition | Q96KQ7 | AID 504332 | hit rate 8.8% among 350,000 | G9a H3K9 monomethylation, AlphaScreen, 2 h | Potency, µM (highest dose often 102 µM), without a hit: at the highest dose activity, negative = inhibition, hits mostly inhibitors; further: potency means the concentration at half of the fitted maximal effect; on the % scale 0 is the no-effect control and ±100 the full control effect; nearly all actives have a fitted effect of over 75% in size
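AlphaScreen detection with an anti-monomethyl H3K9 antibody quantified product after a 2 h room-temperature reaction containing 500 nM biotinylated H3K9 peptide, 20 µM SAM and 20 nM enzyme, which had been preincubated 15 min with compound.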
* hit, by the source's call; ? = inconclusive; / = not tested or not shown; ! = not confirmed by another sample; [ ] = another dose, or the depositor's remark. Compounds with a hit are over-represented: about 11% of the library has one in this group of screens. Unless noted, the call rests on the fitted dose curve; in most records, active means well fitted inhibition curve with a large enough effect; inconclusive means small, poorly fitted or top-dose-only effect; inactive means no such curve, though single readings can be large or run the other way.

SMILES	JMJD2A Tudor	HP1b chromo inh	L3MBTL1 block	PI5P4Ka inh	BAZ2B block	G9a inh
CCc1nnc(SCC(=O)Nc2ccc(N3CCOCC3)cc2)o1	-12%	10%	/	0	4%	-1%[12.7 µM]
CCOC(=O)Cc1csc(N/N=C/c2ccccc2)n1	-25%	26%	-4%	6	-12%	14%[59 µM]
CCOc1ccc(C(=O)C(C)OC(=O)C2CCN(c3ccc(C(F)(F)F)cn3)CC2)cc1 (stereo not drawn)	26%	68%	22%	2	16%	56µM*
CCc1cccc(C)c1NC(=O)c1cc(CN2CCCC2)on1	-22%	-4%	/	/	-3%	2%[59 µM]
COc1ccc(C2=C(Nc3ccc(C)c(C)c3)c3ccccc3C2=O)cc1	?	?	/	/	-32%	?
O=c1[nH]c(=S)[nH]cc1Oc1ccc(Cl)cc1	?	50%	/	-2	/	/
O=C1NC(=S)N/C1=C/c1ccc(-c2c(Br)cc([N+](=O)[O-])cc2Br)o1	/	/	?	/	?	11µM*
NC(=O)C1CCN(C2=C(NS(=O)(=O)c3ccc(Br)cc3)C(=O)c3ccccc3C2=O)CC1	79µM*	?	/	-10	40µM*	/
Cc1cccc(OCCCCCn2ccnc2)c1	3.2µM*	?	-8%	-3	50µM*	32µM*
CCOC(=O)c1cnc2c(OC)cccc2c1N1CCN(c2ccc(OC)cc2)CC1	-17%[11.4 µM]	?	-14%[11.4 µM]	-12	11µM*	?
COCCN(C(=O)C1CCN(C(=O)c2ccccc2C)CC1)c1c(N)n(CC(C)C)c(=O)[nH]c1=O	89µM*	-12%	1%	2	?	1.6µM*
CCOC(=O)c1ccc(NC(=O)CSc2nnc(CNC(=O)c3ccc(OC)cc3)n2CC)cc1	2%	38%	/	/	-22%	1%[59 µM]
CSCC[C@H](NC(=O)N1CCn2c1nc1ccccc12)C(=O)NCc1ccccc1	?	31%	/	0	?	45µM*
CC1(C)CC(=O)c2c(O)cc(O)cc2O1	-11%	22%	/	/	-4%	5%[12.7 µM]
Cc1cccc(-c2n[nH]c(=S)n2C)c1	4.5µM*	?	17%	-10	-2%	28µM*
COc1ccc(-n2nc3c(c2NC(=O)C24CC5CC(CC(C5)C2)C4)CS(=O)C3)cc1 (stereo not drawn)	-12%	36%	/	-3	-5%	79µM*
CCOc1ccc(NCc2cc3c(C(C)(C)C)nn(-c4ccccc4)c3[nH]c2=O)cc1	50µM*	?	/	/	22µM*	40µM*
Cc1cccc(C(=O)NC2CCN(C(=O)Nc3ccccc3C)CC2)c1	1%	11%	-14%	-7	3%	-2%
O=c1cc(CN2CCN(c3ccccn3)CC2)nc2sccn12	-23%	6%	-4%	-2	-21%	-41%
COc1ccccc1-n1cnc2cc(NS(=O)(=O)c3ccc(Br)cc3)ccc21	-31%	3%	/	-3	-7%	-4%
CCCCN(NC(C)=O)c1nc(Cl)nc(NC(C)C)n1	-9%	17%	/	/	0%	50µM*
N#Cc1nccnc1S(=O)(=O)c1cccs1	-17%	12%	-6%	-7	-2%	4µM*
CCc1ccc(N2C(=O)N(CC(=O)C(C)(C)C)c3ccccc3S2(=O)=O)cc1	-15%	12%	/	/	0%	0%[59 µM]
CCOC(=O)c1cccc(NC(=O)Cc2ccc(NC(=O)N3CCCCc4ccccc43)cc2)c1	-16%	39%	/	/	-18%	8%[59 µM]
O=C(c1cc(Br)ccc1Cl)N1CCN(c2ncccn2)CC1	?	5%	/	-3	11%	-6%
SMILES	JMJD2A Tudor	HP1b chromo inh	L3MBTL1 block	PI5P4Ka inh	BAZ2B block	G9a inh
NS(=O)(=O)c1cccc(NC(=O)c2cc(-c3cccs3)nc3ccccc23)c1	-21%	24%	-6%	0	-35%	45µM*
Cc1ccc(S(=O)(=O)N(Cc2ccccc2)c2ccccc2C(=O)NCc2ccco2)cc1	?	9%	-13%	/	?	50µM*
COc1ccc(NC(=S)Nc2ccccc2)c(OC)c1	-14%	0%	7%	-2	-31%	16µM*
COc1cc2c(cc1OC)C(c1ccc(-c3ccccc3Cl)o1)=NCC2	?	?	/	/	28µM*	7.1µM*
Cc1ccc(S(=O)(=O)N2CCN(C(=O)CCc3c[nH]c4ccccc34)CC2)c(C)c1	-30%	18%	-1%	1	-11%	8.9µM*
O=C(CCCc1c[nH]c2ccccc12)NCc1ccc2c(c1)OCO2	-11%[11.4 µM]	31%	/	1	-7%	-51%[59 µM]
CCN=c1scc(-c2ccccc2)n1/N=C/c1ccccn1	28µM*	?	-21%	1	14µM*	?
CCn1nc(C)c(/C=C2\CCCC3=C2OC(N)=C(C#N)C3c2c(C)nn(CC)c2C)c1C (stereo not drawn)	/	/	-2%	/	-8%	50µM*
Cc1cccc(N=Nc2c(N)n[nH]c2-c2ccc(Cl)cc2)c1	?	-17%	-5%	/	?	22%[0.501 µM]
Cc1cnc(NC(=O)COc2ccccc2)s1	89µM*	-9%	-1%	-1	-3%	2%[59 µM]
CCCCn1nnnc1NCc1ccc(N(CC)CC)cc1	-28%	-2%	/	/	-31%	?
O=C(c1ccccc1)c1ccccc1NC(=O)c1ccccc1C(=O)O	2%	33%	/	/	-38%	-4%[59 µM]
Cc1[nH]c2ccccc2c1/C=N/Nc1nc2ccccc2[nH]1	45µM*	?	/	?	28µM*	40µM*
Cc1ccc(NC(=O)CSc2nnc(COc3ccc(Cl)cc3)o2)cc1	-14%	17%	/	/	-8%	2%[59 µM]
COc1ccccc1NC1=C(NC(C)=O)C(=O)c2ccccc2C1=O	?	50µM*	?	?	?	7.9µM*
COC(=O)c1c(-c2cccs2)csc1NC(=O)c1ccc(Cl)cc1	-29%	19%	/	/	-20%	2.2µM*
Cc1nnc(NC(=O)c2ccncc2)s1	11%	19%	/	-6	-1%	5%[59 µM]
CC(=O)Nc1ccc(S(=O)(=O)Nc2cccc(-c3cn4c(n3)SCC4)c2)cc1	-30%	23%	/	-1	/	?
CCOc1ccc2c(c1)C(C)=CC(C)(C)N2C(=O)Nc1ccccc1	56µM*	?	/	2	50µM*	50µM*
